Activity calls are given as the source filed them. The calls were made as follows: active = hit-call score of the fitted dose curve at least 0.9, where 1 is the maximum; inactive = score below 0.9.
read-out: Intercellular Adhesion Molecule 1 (ICAM1), ICAM1 (gene 3383); assay: BSK_KF3CT_ICAM1: BioMAP Diversity Plus: KF3CT Assay for Intercellular Adhesion Molecule 1 (ICAM1) Biomarker Activity (AID 2283067); settings: primary human keratinocytes with fibroblasts; actives raise or lower the signal
Experimental: BSK_KF3CT is a cell-based, multiplexed-readout assay that uses keratinocytes and foreskin fibroblasts, a human skin primary cell co-culture, with measurements taken at 24 hours after chemical dosing in a 96-well plate.BSK_KF3CT_ICAM1 is an assay component measured in the BSK_KF3CT assay. It measures ICAM-1 antibody related to regulation of gene expression using ELISA technology.Data from the assay component BSK_KF3CT_ICAM1 was analyzed into 1 assay endpoint. This assay endpoint, BSK_KF3CT_ICAM1, was analyzed with bidirectional fitting relative to DMSO as the negative control and baseline of activity. Using a type of binding reporter, gain or loss-of-signal activity can be used to understand changes in the signaling as they relate to the gene ICAM1. Furthermore, this assay endpoint can be referred to as a primary readout, because this assay has produced multiple assay endpoints where this one serves a signaling function. To generalize the intended target to other relatable targets, this assay endpoint is annotated to the cell adhesion molecules intended target family, where the subfamily is Immunoglobulin CAM.
The levels of cell surface (or secreted, indicated by the prefix "s") biomarker endpoints were measured by ELISA. Overt cytotoxicity to cells in confluent adherent cultures (all systems other than the BT system) was assessed by measuring total protein levels using sulforhodamine B (SRB) staining in parallel cultures at the time of biomarker measurements, indicated as SRB endpoints. For proliferation assays for adherent cell types, individual cell types are cultured at sub-confluence and relative cell numbers quantified by SRB staining at time points optimized for each system (48 h: 3C and CASM3C systems; 72 h: BT and HDF3CGF systems; 96 h: SAg system). SRB was performed by staining cells with 0.1% SRB after fixation with 10% TCA and reading wells at 560 nm.Viability and proliferation of PBMC (T cells) was quantified by Alamar Blue reduction for the SAg and BT systems. For PBMC viability (referred to as PBMC Cytotoxicity within the assay endpoint names), cells were plated (75,000/well in a 96-well plate) and then chemical samples added for 1 h before addition of activators, SEB and TSST-1 (20 ng/mL final concentration each). Cells were incubated for 90 h. Then, Alamar Blue (20 uL/well) (Invitrogen, Cat DAL1100) was added for 6 h, and the plates were read with a fluorescence microplate reader at 546/580 nm (excitation/emission). For PBMC proliferation, cells were plated and activated as above but incubated for only 16 h prior to addition of Alamar Blue. Plates were read after 6 h.

SMILES	outcome	AC50
NS(=O)(=O)c1cc2c(cc1Cl)NCNS2(=O)=O	inactive	–
C1CCC(SSC2CCCCC2)CC1	inactive	–
CCCCCCCCCCC	inactive	–
O=[N+]([O-])C(CO)(CO)CO	inactive	–
Cc1ccc(C)c(O)c1C	inactive	–
Cc1cccc(Nc2cc(Cl)nc(SCC(=O)O)n2)c1C	inactive	–
CNC(=O)[C@H]1O[C@@H](n2cnc3c(NCc4cc(Cl)ccc4OCc4cc(C)no4)ncnc32)[C@H](O)[C@@H]1N	inactive	–
Nc1nc(N)c2nc(CNc3ccc(C(=O)N[C@@H](CCC(=O)O)C(=O)O)cc3)cnc2n1	inactive	–
CC(=O)OC/C=C(\C)CCC=C(C)C	inactive	–
C[C@]12C=CC(=O)C=C1CC[C@@H]1[C@@H]2C(=O)C[C@@]2(C)[C@H]1CC[C@]2(O)C(=O)CO	inactive	–
NCC1(Cc2noc(=O)[nH]2)CCCCC1	inactive	–
Nc1ccccc1N	inactive	–
CCCCC(CC)COC(=O)CC(C(=O)OCC(CC)CCCC)S(=O)(=O)O (stereo not given)	–	11.8 µM (active)
CCOC(=O)C(C)(C)Oc1ccc(Cl)cc1	inactive	–
CC=Cc1ccc(O)c(OC)c1	inactive	–
CN[C@H]1CC[C@@H](c2ccc(Cl)c(Cl)c2)c2ccc(S(N)(=O)=O)cc21	–	31.6 µM (active)
Cc1ccc(C(C)C)c(O)c1	inactive	–
CCCCCCCCCCCCCCCCCC(=O)O	inactive	–
Cc1ccc(Cl)cc1	inactive	–
CC(C)c1ccc(C(=O)N=C(N)N)cc1S(C)(=O)=O	inactive	–

SMILES	outcome	AC50
CCOC(=O)CCC(=O)OCC	inactive	–
Cc1c(C(=O)O)c(O)cc2c1C(=O)c1c(O)c([C@@H]3O[C@H](CO)[C@@H](O)[C@H](O)[C@H]3O)c(O)c(O)c1C2=O	inactive	–
CCCCCC(=O)O	inactive	–
COc1cc(C=O)ccc1O	inactive	–
Cc1cccc([N+](=O)[O-])c1C	inactive	–
CN1CCN(Cc2cc(-c3ccc4[nH]c(=O)oc4c3)co2)[C@@H](c2ccc(F)cc2)C1	inactive	–
COCCOCCOC	inactive	–
CC(C)(C)c1cc(O)c(C(C)(C)C)cc1O	inactive	–
CCCCCCC(=O)OCC	inactive	–
Cc1ccc2ncccc2c1	inactive	–
CCNc1cccc(C)c1	inactive	–
Nc1ccc(S(=O)(=O)c2ccc(N)cc2)cc1	inactive	–
CCCc1cc(=O)[nH]c(=S)[nH]1	inactive	–
O=C(O)CCCCC(=O)O	inactive	–
Cc1ccccc1Cl	inactive	–
O=C(N[C@@H](Cc1ccccc1)[C@@H](O)C(=O)N1C[C@@H](O)[C@@H](O)C1)c1cc2cc(Cl)ccc2[nH]1	inactive	–
Cc1nc(-c2ccc3c(c2)CCN(CCC2CCC(NC(=O)/C=C/c4ccc(F)cc4)CC2)CC3)no1 (stereo not given)	inactive	–
COc1cc(-c2nc(NC(=O)c3cc4cc(C)cc(C)c4n3CC(=O)O)sc2CCC2CCCCC2)c(OC)cc1Cl	–	3.23 µM (active)
CCCCOC(=O)CCCCCCCCC(=O)OCCCC	inactive	–
Cc1oc(-c2ccccc2)nc1CCOc1cccc2c1ccn2CCC(=O)O	inactive	–
